Experimental data taken from ChEMBL document CHEMBL3988442, “University of Dundee, Small-Polar-MMV Screening Library” (2021).
For some of these results: Results with a measured potency or affinity are listed apart.

Columns and labels:
Set-up in all cases: scale not given: direction of the effect not stated beside the values
[1] = biological target: Protein translocase subunit SecA (Escherichia coli (strain K12)) (UniProt P10408); assay: Assay to Identify E. coli SecA ATPase Inhibitors; assay type: functional; settings: 30 µM
[2] = biological target: T1, Ubiquitin-activating enzyme e1, putative (Leishmania donovani (strain BPK282A1)) (UniProt E9BSI1); assay: Leishmania donovani Ubiquitin Activating Enzyme (LdE1); assay type: functional; settings: 30 µM
T1 sequence (whole entry): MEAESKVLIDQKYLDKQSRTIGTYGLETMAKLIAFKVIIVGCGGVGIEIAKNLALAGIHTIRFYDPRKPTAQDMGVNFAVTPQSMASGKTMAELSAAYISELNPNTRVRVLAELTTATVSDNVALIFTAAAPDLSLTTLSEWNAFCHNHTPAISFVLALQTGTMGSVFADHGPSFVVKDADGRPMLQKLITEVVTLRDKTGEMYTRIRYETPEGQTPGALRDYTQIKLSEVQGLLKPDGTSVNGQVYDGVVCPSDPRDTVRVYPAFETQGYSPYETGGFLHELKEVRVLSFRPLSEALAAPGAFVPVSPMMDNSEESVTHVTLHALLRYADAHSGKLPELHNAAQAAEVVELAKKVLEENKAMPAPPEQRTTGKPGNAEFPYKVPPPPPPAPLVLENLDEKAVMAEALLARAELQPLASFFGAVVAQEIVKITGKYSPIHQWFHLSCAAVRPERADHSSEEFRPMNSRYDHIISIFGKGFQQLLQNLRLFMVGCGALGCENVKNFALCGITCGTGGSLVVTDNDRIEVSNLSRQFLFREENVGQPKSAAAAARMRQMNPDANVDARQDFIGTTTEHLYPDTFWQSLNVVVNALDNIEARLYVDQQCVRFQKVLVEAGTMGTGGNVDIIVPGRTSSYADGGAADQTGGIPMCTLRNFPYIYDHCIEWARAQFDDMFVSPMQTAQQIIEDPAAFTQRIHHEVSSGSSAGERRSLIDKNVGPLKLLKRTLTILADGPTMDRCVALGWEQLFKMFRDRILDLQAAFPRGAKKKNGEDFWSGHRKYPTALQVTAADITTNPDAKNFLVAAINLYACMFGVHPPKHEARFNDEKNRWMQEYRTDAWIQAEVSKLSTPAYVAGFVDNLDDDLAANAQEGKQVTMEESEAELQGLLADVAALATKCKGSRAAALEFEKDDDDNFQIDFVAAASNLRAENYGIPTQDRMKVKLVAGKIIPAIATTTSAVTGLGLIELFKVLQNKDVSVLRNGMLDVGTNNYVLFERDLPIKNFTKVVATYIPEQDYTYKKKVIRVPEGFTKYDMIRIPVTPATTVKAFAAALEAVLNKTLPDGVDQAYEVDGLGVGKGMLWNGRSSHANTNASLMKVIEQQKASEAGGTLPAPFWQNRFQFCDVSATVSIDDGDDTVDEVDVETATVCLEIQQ

[3] = biological target: AMP-activated protein kinase, AMPK (Homo sapiens) (UniProt P54646+O43741+P54619+Q9UGJ0+Q9Y478+Q13131+Q9UGI9); assay: AMP-dependent Kinase enzyme assay. An in vitro enzyme assay that detects ADP turnover that is directly proportional to AMPK activity. This uses naive AMPK that is activated during the assay with MK-8722; assay type: functional; settings: 30 µM
[4] = biological target: Sialic acid-binding Ig-like lectin 9 (Homo sapiens) (UniProt Q9Y336); assay: Hs-Siglec9 ALPHAscreen SOP 20170721; settings: 10 µM
Trypanosoma cruzi = assay: Trypanosoma cruzi phosphomannomutase and mannose-1-phosphate guanylyltransferase assay; assay type: functional; settings: 10 µM
[5] = biological target: T2, Arginase-2, mitochondrial (Homo sapiens) (UniProt P78540); assay: in vitro enzyme assay to detect the production of urea directly proportional to the activity of Arginase II; assay type: functional; settings: 33.3 µM; also: in the data most compounds retested in dose-response had high values
T2 sequence (whole entry): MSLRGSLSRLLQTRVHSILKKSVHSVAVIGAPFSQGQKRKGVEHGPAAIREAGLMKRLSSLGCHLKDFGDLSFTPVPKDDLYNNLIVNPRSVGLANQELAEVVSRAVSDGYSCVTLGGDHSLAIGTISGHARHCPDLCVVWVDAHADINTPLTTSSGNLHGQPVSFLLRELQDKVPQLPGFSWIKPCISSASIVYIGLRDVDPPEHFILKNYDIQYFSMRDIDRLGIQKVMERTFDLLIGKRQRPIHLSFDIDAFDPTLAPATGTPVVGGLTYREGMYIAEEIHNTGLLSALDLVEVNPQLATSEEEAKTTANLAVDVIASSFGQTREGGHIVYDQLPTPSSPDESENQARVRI

[6] = biological target: T3, Proteasome subunit beta (Trypanosoma cruzi) (UniProt O96673); assay: Trypanosoma cruzi proteasome chymotrypsin-like activity (TcProtChymo) assay.; also: in the data most compounds retested in dose-response had high values; assay type: functional; settings: 9.37 µM
T3 sequence (whole entry): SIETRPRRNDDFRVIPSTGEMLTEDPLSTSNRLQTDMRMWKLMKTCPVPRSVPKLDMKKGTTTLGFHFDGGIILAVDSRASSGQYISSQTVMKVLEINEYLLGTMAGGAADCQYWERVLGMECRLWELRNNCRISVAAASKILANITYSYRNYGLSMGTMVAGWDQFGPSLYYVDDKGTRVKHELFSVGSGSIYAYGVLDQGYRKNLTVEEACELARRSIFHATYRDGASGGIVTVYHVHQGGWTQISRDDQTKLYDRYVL

Homo sapiens = species on record: Homo sapiens; assay: To identify inhibition of the IFN signalling (Jak-Stat) pathway via expression of an eGFP reporter gene under the control of an IFN-stimulated response element (ISRE) containing MxA promoter.; assay type: functional; settings: 30 µM
[7] = biological target: T4, Tyrosyl-tRNA synthetase, putative (Trypanosoma cruzi (strain CL Brener)) (UniProt Q4DSP6); assay: Trypanosoma cruzi tyrosyl tRNA synthetase (TcYRS) _High Tyrosine SOP; assay type: functional; settings: 30 µM; also: in the data most compounds retested in dose-response had high values
T4 sequence (whole entry): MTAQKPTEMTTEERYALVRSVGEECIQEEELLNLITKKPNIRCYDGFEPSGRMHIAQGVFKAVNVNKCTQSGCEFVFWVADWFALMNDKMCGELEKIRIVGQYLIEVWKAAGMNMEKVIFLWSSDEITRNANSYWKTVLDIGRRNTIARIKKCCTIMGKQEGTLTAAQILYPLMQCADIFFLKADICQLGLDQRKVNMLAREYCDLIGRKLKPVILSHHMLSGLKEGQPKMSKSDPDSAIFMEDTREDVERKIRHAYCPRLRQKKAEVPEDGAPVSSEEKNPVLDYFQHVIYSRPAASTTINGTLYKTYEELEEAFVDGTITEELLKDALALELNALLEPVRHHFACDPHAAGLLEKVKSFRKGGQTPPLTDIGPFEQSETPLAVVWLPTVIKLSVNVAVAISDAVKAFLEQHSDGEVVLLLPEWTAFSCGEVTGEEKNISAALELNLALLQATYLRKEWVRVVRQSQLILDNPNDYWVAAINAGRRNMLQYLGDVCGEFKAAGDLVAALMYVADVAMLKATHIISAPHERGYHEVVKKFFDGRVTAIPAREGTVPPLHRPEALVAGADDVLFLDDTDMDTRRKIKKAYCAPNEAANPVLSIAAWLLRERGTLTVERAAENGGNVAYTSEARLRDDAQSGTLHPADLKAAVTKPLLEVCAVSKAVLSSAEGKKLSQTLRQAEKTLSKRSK

[8] = biological target: T4, Tyrosyl-tRNA synthetase, putative (Trypanosoma cruzi (strain CL Brener)); assay: Trypanosoma cruzi tyrosyl tRNA synthetase (TcYRS) SOP; assay type: functional; settings: 30 µM
[9] = biological target: Chromo domain-containing protein 1 (Saccharomyces cerevisiae (strain ATCC 204508 / S288c) (Baker's yeast)) (UniProt P32657); assay: ScCHD-1 Enzyme Inhibition Assay; assay type: functional; settings: 30 µM; also: in the data most compounds retested in dose-response had high values
Chain of Chromo domain-containing protein 1 (Saccharomyces cerevisiae (strain ATCC 204508 / S288c) (Baker's yeast)) (P32657 whole entry, the tested form may be a part): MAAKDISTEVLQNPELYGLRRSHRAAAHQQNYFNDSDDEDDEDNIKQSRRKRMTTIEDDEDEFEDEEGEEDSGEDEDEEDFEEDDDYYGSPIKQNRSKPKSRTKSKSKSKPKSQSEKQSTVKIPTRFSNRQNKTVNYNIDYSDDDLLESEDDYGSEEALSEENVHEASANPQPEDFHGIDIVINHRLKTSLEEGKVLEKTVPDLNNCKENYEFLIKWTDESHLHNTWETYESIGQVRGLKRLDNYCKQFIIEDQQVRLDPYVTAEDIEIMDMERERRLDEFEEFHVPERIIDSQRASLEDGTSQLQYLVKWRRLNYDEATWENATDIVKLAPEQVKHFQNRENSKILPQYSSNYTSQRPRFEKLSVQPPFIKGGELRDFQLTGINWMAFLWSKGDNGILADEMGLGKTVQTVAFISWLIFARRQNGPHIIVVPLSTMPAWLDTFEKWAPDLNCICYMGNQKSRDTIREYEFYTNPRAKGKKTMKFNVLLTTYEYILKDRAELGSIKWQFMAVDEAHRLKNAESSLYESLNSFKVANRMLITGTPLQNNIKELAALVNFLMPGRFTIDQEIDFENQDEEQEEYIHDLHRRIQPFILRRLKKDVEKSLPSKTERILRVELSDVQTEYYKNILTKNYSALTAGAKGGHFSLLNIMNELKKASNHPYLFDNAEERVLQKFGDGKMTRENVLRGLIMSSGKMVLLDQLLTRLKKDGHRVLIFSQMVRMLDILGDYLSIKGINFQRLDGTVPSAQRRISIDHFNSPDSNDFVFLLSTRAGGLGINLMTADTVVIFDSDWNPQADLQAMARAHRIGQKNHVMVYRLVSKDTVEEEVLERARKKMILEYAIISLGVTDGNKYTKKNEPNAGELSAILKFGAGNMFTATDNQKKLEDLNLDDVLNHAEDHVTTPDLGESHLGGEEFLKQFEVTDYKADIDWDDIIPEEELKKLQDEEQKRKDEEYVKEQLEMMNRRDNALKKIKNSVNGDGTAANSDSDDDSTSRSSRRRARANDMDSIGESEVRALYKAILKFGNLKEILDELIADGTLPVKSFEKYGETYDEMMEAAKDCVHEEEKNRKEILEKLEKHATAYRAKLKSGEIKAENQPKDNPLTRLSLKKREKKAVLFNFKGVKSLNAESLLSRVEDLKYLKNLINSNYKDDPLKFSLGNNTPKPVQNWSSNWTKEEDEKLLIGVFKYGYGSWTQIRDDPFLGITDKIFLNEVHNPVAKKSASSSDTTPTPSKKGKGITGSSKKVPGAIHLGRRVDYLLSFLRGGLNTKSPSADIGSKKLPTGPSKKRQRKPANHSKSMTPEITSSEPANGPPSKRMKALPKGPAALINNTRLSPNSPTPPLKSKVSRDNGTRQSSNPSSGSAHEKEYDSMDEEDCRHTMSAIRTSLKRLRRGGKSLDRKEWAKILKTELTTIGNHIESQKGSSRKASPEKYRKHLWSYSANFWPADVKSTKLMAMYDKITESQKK

Chain of Protein translocase subunit SecA (Escherichia coli (strain K12)) (P10408 whole entry): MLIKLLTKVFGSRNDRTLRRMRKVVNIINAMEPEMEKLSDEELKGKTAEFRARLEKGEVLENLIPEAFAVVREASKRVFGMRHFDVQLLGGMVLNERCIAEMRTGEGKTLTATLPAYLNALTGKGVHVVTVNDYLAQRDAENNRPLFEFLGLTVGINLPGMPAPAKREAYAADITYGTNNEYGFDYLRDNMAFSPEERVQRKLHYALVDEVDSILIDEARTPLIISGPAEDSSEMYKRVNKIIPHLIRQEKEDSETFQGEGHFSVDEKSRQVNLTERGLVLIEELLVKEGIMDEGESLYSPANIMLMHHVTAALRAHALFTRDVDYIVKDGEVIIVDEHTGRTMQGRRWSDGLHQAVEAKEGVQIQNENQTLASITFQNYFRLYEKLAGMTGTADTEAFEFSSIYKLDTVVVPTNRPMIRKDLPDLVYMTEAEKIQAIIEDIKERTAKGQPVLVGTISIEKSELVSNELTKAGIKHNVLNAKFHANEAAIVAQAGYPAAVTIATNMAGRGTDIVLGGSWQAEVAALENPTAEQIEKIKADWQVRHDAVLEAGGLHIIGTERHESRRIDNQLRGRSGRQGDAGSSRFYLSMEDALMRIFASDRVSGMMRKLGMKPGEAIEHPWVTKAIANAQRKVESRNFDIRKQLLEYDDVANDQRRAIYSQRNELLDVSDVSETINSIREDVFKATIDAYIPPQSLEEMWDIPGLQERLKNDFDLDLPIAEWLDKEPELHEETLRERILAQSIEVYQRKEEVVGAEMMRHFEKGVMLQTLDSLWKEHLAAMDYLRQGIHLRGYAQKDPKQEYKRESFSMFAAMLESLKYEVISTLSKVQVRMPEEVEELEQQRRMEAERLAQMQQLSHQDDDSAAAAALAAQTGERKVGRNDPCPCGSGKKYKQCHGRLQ
Chain of Sialic acid-binding Ig-like lectin 9 (Homo sapiens) (Q9Y336 whole entry): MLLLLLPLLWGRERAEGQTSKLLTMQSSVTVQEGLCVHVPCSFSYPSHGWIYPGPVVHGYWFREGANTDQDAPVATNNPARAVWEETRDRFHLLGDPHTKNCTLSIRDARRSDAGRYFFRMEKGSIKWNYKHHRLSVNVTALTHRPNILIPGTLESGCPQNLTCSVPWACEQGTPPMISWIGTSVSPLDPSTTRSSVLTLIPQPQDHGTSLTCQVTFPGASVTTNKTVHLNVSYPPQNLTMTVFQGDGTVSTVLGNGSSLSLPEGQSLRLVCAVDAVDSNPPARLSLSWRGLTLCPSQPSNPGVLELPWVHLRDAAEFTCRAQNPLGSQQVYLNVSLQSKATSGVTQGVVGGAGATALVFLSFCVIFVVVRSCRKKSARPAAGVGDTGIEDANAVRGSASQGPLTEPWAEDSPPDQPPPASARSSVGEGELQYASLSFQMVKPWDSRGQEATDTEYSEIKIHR

Compound	Percent Effect [1] [%]	Percent Effect [2] [%]	Percent Effect [3] [%]	Percent Effect [4] [%]	Percent Effect (Trypanosoma cruzi) [%]	Percent Effect [5] [%]	Percent Effect [6] [%]	Percent Effect (Homo sapiens) [%]	Percent Effect [7] [%]	Percent Effect [8] [%]	Percent Effect [9] [%]
CC(C)(C)NC(=O)C1CSCN1S(=O)(=O)c1cccc(F)c1 (stereo unspecified)	1.74	8.22	-2.49	-2.56	-8.81	0.909	20.2	12.2	3.23	10	-1.73
CCN1CCN(C2CCN(Cc3ncc(C(C)(C)C)o3)CC2)C1=O	-2.95	-7.79	6.42	7.85	1.47	-1.47	7.2	-13.2	6.67	7.06	-19.1
CCC(C)(C)NC(=O)Cn1nc(C)nc1-c1cccc(C)c1	-4.79	20.8	3.98	-4.39	-3	1.07	7.26	14.5	9.71	21.9	-6.87
CC(NC(=O)NCCCn1cccn1)c1cccnc1 (stereo unspecified)	-4.3	-2.67	-0.757	-5.85	-4.77	-3.12	7.85	1.99	-1.64	-6.17	6.57
CC(C1CC1)N(C(=O)NCCCn1nc2ccccn2c1=O)C1CC1 (stereo unspecified)	-5.32	16.4	-9.44	24	3.13	20.9	15.3	1.6	4.3	15	-6.77
COc1ccnc(N2CCN(C(=O)c3cnn(C)c3C3CC3)CC2)n1	-5.79	10.8	-3.14	28.6	3.81	0.744	6.61	-9.54	4.3	16.1	-13.1
CCCn1nc(C2CCNCC2)n(Cc2ccccc2)c1=O	-2.26	13.5	-3.97	17	7.34	-5.71	10.2	0.924	5.82	14.6	-1.76
O=C1N(c2ccc(Br)cc2)Cc2nc(=O)[nH]n21	-6.3	22.7	-2.95	0.772	1.38	-1.58	4.44	7.62	5.29	15.4	-11.8
CC(=O)N(Cc1ncc(C(C)C)o1)C1CCN(Cc2ncc[nH]2)C1 (stereo unspecified)	-1	10.8	-3.5	-1.85	3.99	-3.14	5.21	6.45	13.9	25.6	-5.05
O=C(c1cnccn1)N1CCN2C[C@H](OCc3ccccn3)C[C@H]2C1	-0.668	0	2.67	7.25	-3.09	0.538	13	-9.74	1.04	-2.5	3.56
O=C1[C@H]2CC[C@H](CN(Cc3ccccc3OC(F)F)C2)N1CC1CC1	2.17	13.5	8.9	13.9	4.05	13.3	17.1	19	7.94	17.1	-1.8
